Drawing on ChEMBL document CHEMBL4513216, “Probing the Open Global Health Chemical Diversity Library for Multistage-Active Starting Points for Next-Generation Antimalarials” (ACS Infect Dis, 2020), this text covers INHIBITION for 67 compounds.

In all, about 65,000 compounds went through this assay and about 2,100 (3.2%) showed an effect of 50% or more. The median lay at about -52%. This excerpt belongs to a sample that is enriched for strong results.

The assay relates to Plasmodium falciparum. The experiment in a line: Screen against P. falciparum Asexual Blood Stage (ABS), at 5uM. Format: functional, Dd2. As to conditions: tested at 5 uM.
For `c1ccc(-c2nc3c(c(NCc4n[nH]c5c4CCC5)n2)CCNC3)cc1`, the INHIBITION is given as 89.6%.

Take `CC(Cn1ccnc1)NCc1n[nH]c2c1CCC2` (configuration not stated): the INHIBITION is -33%.

With `CCCN(C(=O)c1cccnc1)c1nc2c(s1)CCc1c-2cnn1C`, the INHIBITION was 82.4%.

With `CN1CCC2(CCN(C(=O)c3cccnc3)C2)C1` (configuration not stated), the INHIBITION is given as -11.5%.

`O=C(c1ccc(F)c(Cl)c1)N1C[C@H]2CC[C@@H](C1)N(Cc1ccccc1)C2`: the INHIBITION turned out to be 74.1%.

As for `O=C(c1cccnc1)N1C[C@H]2CC[C@@H](C1)N(Cc1ncc[nH]1)C2`, the INHIBITION is on record as -47.1%.

As for `O=C(c1c[nH]c(=O)c(Cl)c1)N1C[C@H]2CC[C@@H](C1)N(CC1CCC1)C2`, the INHIBITION is recorded as -110%.

Regarding `CS(=O)(=O)CC1(CNc2ccc(C#N)c(C(F)(F)F)c2)CC1`, the INHIBITION is given as -27%.

`CCOc1ccc(CNCC(O)c2ccccc2)cc1Cl` (configuration not stated): the INHIBITION was 89.4%.

With `CNc1cc(C)nc(NCc2cc(C)cc3c(C)c(C)[nH]c23)n1`, the INHIBITION is on record as 92%.

For the compound `CNc1nc(C)cc(NCc2cc(C)cc3c(C)c(C)[nH]c23)n1`, the INHIBITION is on record as 92.7%.

`c1nc(N2CCOCC2)nc2c1COCC21CCN(CC2CC2)C1` (configuration not stated): the INHIBITION is reported as -12.1%.

With `CC(C)NC(=O)[C@H]1C[C@@H]2[C@@H](C1)OCCN2Cc1ccncc1`, the INHIBITION was -82%.

As for `COc1cccc(C2SCC(=O)Nc3ccsc32)c1OC` (configuration not stated), the INHIBITION is listed as -4.19%.

For `CN(C)CCN1CC2(CCCN(c3ncc(Cl)cc3F)C2)CCC1=O` (configuration not stated), the INHIBITION is on record as 82.8%.

Turning to `O=C(Cc1ccsc1)N1C[C@@H]2OCCN(CC3CC3)[C@@H]2C1`, the INHIBITION was -48%.

For the compound `Cc1ccc(N2CCN(C)c3ncccc3C2)nn1`, the INHIBITION was -27.9%.

`Cc1nc2c(c(NC3CCN(Cc4ccccc4)CC3)n1)CCNCC2`: the INHIBITION came out at 78.7%.

For `Cc1nc(NCCC23CCCN2CCC3)cc(C2CCCNC2)n1` (configuration not stated), the INHIBITION is -29.1%.

For `c1cncc(-c2ccc3c(c2)CCC32CCN(Cc3ccco3)CC2)c1`, the INHIBITION turned out to be 73.9%.

As to `COc1nc(N2CCNCC2)ncc1Br`, the INHIBITION was 23.8%.

For `COCCNc1nc2c(c(NCc3cnc(C)c(C)c3)n1)CCNCC2`, the INHIBITION is listed as -67.4%.

As to `c1cnc(NC[C@@H]2CCC[C@@H]3CN(Cc4csnn4)C[C@@H]32)nc1`, the INHIBITION is 47.7%.

As to `NC1(C(=O)NCC2CCCN(Cc3ccccc3F)C2)CCCC1` (configuration not stated), the INHIBITION is given as 85.6%.

On to `c1ccc(CN2CCC3(CC2)CCN(Cc2cccnc2)C3)nc1`, for which the INHIBITION is recorded as 21%.

As for `NC(=O)CN1CCCN(C(=O)Cc2cccc(C(F)(F)F)c2)CC1`, the INHIBITION was -122%.

In the case of `CCn1cc(CN2CCCN(C(=O)Cc3ccc(C)nc3)CC2)cn1`, the INHIBITION was determined as -14.8%.

For `CN(C)c1ncc2c(n1)C1(CCN(Cc3ccccc3)C1)COC2` (configuration not stated), the INHIBITION is 27.6%.

`Cc1cc(-c2nn(C)c(Cl)c2CN2CCCCC(N)C2)no1` (configuration not stated): the INHIBITION turned out to be 70.3%.

In the case of `CCOCCN1CCN(CC(O)c2cc(Cl)ccc2Cl)CC1` (configuration not stated), the INHIBITION is given as 78.5%.

As for `CCn1cc(CN2CCCC(COc3ccccc3F)C2)cn1` (configuration not stated), the INHIBITION is recorded as 72.7%.

Regarding `CN(C)C(=O)COC[C@H]1CC[C@@H]2[C@@H](CCN2Cc2ccccn2)O1`, the INHIBITION was -79.4%.

Consider `CCN1C[C@@H]2[C@@H](OC)CCN(S(=O)(=O)c3cccnc3)[C@@H]2C1`, for which the INHIBITION was determined as -17.9%.

For `c1ccc(N2CCCC3(CCN(Cc4cccs4)C3)C2)nc1` (configuration not stated), the INHIBITION turned out to be 73.4%.

Consider `Cc1cc(O)nc(C2CCCNC2)n1` (configuration not stated), for which the INHIBITION worked out at -1.25%.

Consider `c1ccc(NC[C@@H]2CCC[C@@H]3CN(Cc4csnn4)C[C@@H]32)nc1`, for which the INHIBITION stood at 62%.

Consider `c1ccc(CN2CCC3(CC2)CC(Nc2nccs2)CO3)nc1` (configuration not stated), for which the INHIBITION was determined as 75%.

Turning to `Cc1oc(-c2ccco2)nc1CC(=O)N1CCN(CC(C)(C)O)CC1`, the INHIBITION is reported as -109%.

For the compound `COCCN1CCCC12CCN(c1ncccn1)CC2`, the INHIBITION is -0.324%.

On to `O=C1[C@H]2CN(CC3CC3)C[C@H]2CN1c1ccsc1`, for which the INHIBITION is -60.4%.

`NCC1(c2cccc(C(F)(F)F)c2)CCCC1`: the INHIBITION is 32.6%.

Regarding `CS(=O)(=O)N[C@@H]1CN(Cc2ccncc2)C[C@@H]2CCCO[C@@H]21`, the INHIBITION is listed as -73%.

On to `CCn1cc(CN2CCCC(COc3ccc(F)cc3)C2)cn1` (configuration not stated), for which the INHIBITION is on record as 75.5%.

On to `COCCN(Cc1ccccc1Cl)c1nc(CCN)nc2ccccc12`, for which the INHIBITION was 89.5%.

With `CN(Cc1ccccc1)c1ncccc1CNC1CCC1`, the INHIBITION was 71.1%.

For the compound `Cc1cc(CC(=O)N2CCN(C)[C@@H]3CS(=O)(=O)C[C@@H]32)ccc1F`, the INHIBITION is reported as -54.5%.

With `CCOc1ccc(C2SCC(=O)Nc3c2c(=O)[nH]n3C(CC)CC)cc1` (configuration not stated), the INHIBITION is given as -144%.

For `CCN1c2ccc(-c3cncn3CC(=O)NC(C)(C)C)cc2CC1C` (configuration not stated), the INHIBITION amounted to 73.2%.

On to `COCCNc1nc2c(c(NCCc3cccs3)n1)CCNCC2`, for which the INHIBITION was 81.9%.

Take `CC(NCc1ccc(OCC(N)=O)cc1)c1ccc2c(c1)CCCC2` (configuration not stated): the INHIBITION is recorded as 73.4%.

With `COc1cc(C2c3c(n[nH]c3C)N=C3COC(=O)C32)cc(Br)c1O` (configuration not stated), the INHIBITION worked out at 91%.

Turning to `Cc1cnc(N2CCOC3(CCCN(CC(=O)N(C)C)C3)C2)nc1` (configuration not stated), the INHIBITION was determined as -6.47%.

Turning to `Cc1nc(C2(NCC(=O)NCc3cccs3)CCCCC2)no1`, the INHIBITION is -130%.

In the case of `c1ccc(CN2CCCC3(CCN(CC4CCCO4)CC3)C2)nc1` (configuration not stated), the INHIBITION turned out to be 15.1%.

For the compound `CC(C)CN1C(=O)C2(CCCC2)NC1c1cn(C)c(=O)n(C)c1=O` (configuration not stated), the INHIBITION worked out at -15.3%.

As for `O=C(c1cnccn1)N1CCN2C[C@H](Oc3cccnc3)C[C@H]2C1`, the INHIBITION is recorded as -106%.

Consider `O=C(c1ccc(F)c(F)c1)N1C[C@H]2CNC[C@H]2C1`, for which the INHIBITION is -51.2%.

With `Cc1ccc(N2CCO[C@H]3CN(Cc4ccoc4)C[C@H]32)nn1`, the INHIBITION is listed as -106%.

As to `Cc1cc(CN2C[C@@H]3CN(Cc4ccsc4)CCO[C@@H]3C2)no1`, the INHIBITION is on record as -101%.

With `CC(C)(C)c1cc(=O)[nH]c(C2(N)CCCCC2)n1`, the INHIBITION is listed as -114%.

Take `O=C(NC1CCC1)[C@H]1C[C@H]2NCCO[C@@H]2C1`: the INHIBITION is on record as -269%.

Turning to `c1ccc(N2CC3(CCN(Cc4cccnc4)C3)C2)nc1`, the INHIBITION is listed as -13.8%.

Turning to `c1ccc(N2CCCC3(CCN(Cc4ccsc4)C3)C2)nc1` (configuration not stated), the INHIBITION amounted to 82.6%.

Turning to `CCc1nc(CC(=O)N2CCCC2CN2CCCC2)cs1` (configuration not stated), the INHIBITION is reported as -48.9%.

With `CN(C)c1nc2c(c(N(C)Cc3n[nH]c4c3CCCC4)n1)CCNCC2`, the INHIBITION amounted to 84.4%.

Consider `CN(Cc1n[nH]c2c1CCCC2)c1nc(C2CC2)nc2c1CCNCC2`, for which the INHIBITION is recorded as 89.5%.

Turning to `CN(C)C[C@]12COC[C@H]1CN(Cc1ccc3ccccc3n1)C2`, the INHIBITION came to 27.2%.
